Source: PubChem BioAssay (Broad Institute)
An excerpt weighted towards active compounds, which were near 0.35% of everything screened.
PDI inh – blocks human protein disulfide isomerase activity; P07237; PDI insulin aggregation turbidity, A650, 90 min; inhibition, % at 10 µM; actives 0.052% (n = 350,000); AID 588391;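 active = mean inhibition across replicates of 30% or more, whatever share of single replicates reach that level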
Rtt109 HAT inh – C. albicans Rtt109 histone acetyltransferase inhibition. purified Rtt109/Vps75, ThioGlo CoA-SH fluorescence, 4 h. inhibition, % at 34.9 µM. actives 0.16% (n = 330,000). AID 540336;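 active = inhibition of at least 50% in every replicate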
PvdQ inh – blocks Pseudomonas aeruginosa PvdQ acylase activity. purified PvdQ acylase, fluorescence plate reader. AID 488965. inhibition, % at 10 µM. actives 0.063% (n = 340,000); in the data active = inhibition above about 30%, passing the limit was not always enough;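 also: 0% = vehicle neutral wells and 100% = reference inhibitor wells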
ERp5 block – blocks human ERp5 reductase activity on insulin. ERp5 insulin aggregation, absorbance 650 nm, 90 min. Q15084. inhibition, % at 9.99 µM. actives 0.05% (n = 350,000);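 active = mean replicate inhibition above about 25%, with every replicate also reaching it, limit read from the data, passing the limit was not always enough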
Target sequence (Q15084 whole entry, looked up): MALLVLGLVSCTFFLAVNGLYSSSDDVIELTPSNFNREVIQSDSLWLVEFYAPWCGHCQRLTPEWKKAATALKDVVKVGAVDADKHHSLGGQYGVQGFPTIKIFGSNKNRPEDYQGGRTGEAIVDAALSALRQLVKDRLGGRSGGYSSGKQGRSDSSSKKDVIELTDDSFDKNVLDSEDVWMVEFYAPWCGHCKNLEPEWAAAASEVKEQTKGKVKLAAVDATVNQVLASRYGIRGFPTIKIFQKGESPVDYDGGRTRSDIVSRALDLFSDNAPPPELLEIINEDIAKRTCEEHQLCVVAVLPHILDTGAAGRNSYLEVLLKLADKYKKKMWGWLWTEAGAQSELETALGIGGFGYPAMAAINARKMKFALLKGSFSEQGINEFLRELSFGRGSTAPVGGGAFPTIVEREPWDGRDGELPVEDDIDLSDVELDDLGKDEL
ERAP1 HTS inh – blocks human ERAP1 aminopeptidase activity; actives 0.15% (n = 340,000); Q9NZ08; inhibition, % at 10.7 µM; recombinant ERAP1, Leu-AMC fluorescence, 60 min;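 active = mean replicate inhibition of at least 30%, or all replicates individually reaching that 30% level; inactive = mean below 30% and not every replicate reaching it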;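 also: 0% = neutral control wells and 100% = L-leucinethiol positive control wells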
* = called active by the depositor; i = inactive; u = inconclusive; x = not tested or not shown.

SMILES	PDI inh	Rtt109 HAT inh	PvdQ inh	ERp5 block	ERAP1 HTS inh
CCC(=O)N1C[C@H](C)[C@@H](OC)CN(C)C(=O)c2cc(NC(=O)Nc3ccccc3)ccc2OC[C@H]1C	x	x	x	-1	-4
COC(=O)C[C@H]1C[C@@H]2c3cc(NC(=O)Cc4ccncc4)ccc3O[C@@H]2[C@@H](CO)O1	x	x	x	60*	-1
CC(C)NC(=O)N1C[C@@H]2[C@H](c3ccccc31)[C@H](CO)N2C(=O)c1ccccc1F	x	x	x	0	2
CC(=O)c1ccc(OCc2cc(C(=O)N3CCC(c4ccncc4)CC3)no2)cc1	-1	8	-11	2	0
CC(C)CCNC(=O)C1CCN(S(=O)(=O)c2ccc3c(c2)CC(C)N3C(=O)C2CCC2)CC1 (centres undefined)	9	94*	1	-1	0
C[C@H](CO)N1C[C@H](C)[C@@H](CN(C)C(=O)Nc2cccc3ccccc23)Oc2ccc(NC(=O)Cn3cnnn3)cc2CC1=O	x	x	x	3	-2
CC(C)CC#Cc1ccc2c(c1)O[C@H](CN(C)Cc1ccc3c(c1)OCO3)[C@@H](C)CN([C@@H](C)CO)S2(=O)=O	x	x	x	1	-4
COc1ccc2c(C)cc(N3CCCCCC3)nc2c1	-7	-8	-5	6	-1
O=C(Nc1cccc(Cl)c1)N[C@H]1CC[C@H](CCNC(=O)C2CC2)O[C@@H]1CO	x	x	x	-4	0
Cc1ccc2sc(NNC(=O)C3=COCCO3)nc2c1C	21	59*	1	2	0
Cc1cc(C)c2c(=O)n3c(nc2c1)C(Cc1ccccc1)NC(=O)c1cccnc1-3 (centres undefined)	-1	x	x	-5	4
O=C1C2C(C(=O)N1CCc1ccccc1)C1C=CC2C12CC2 (centres undefined)	1	-7	2	-5	-3
C[C@H]1CN([C@@H](C)CO)C(=O)c2cccc(NC(=O)c3ccncc3)c2O[C@@H]1CN(C)Cc1ccc(-c2ccccc2)cc1	x	x	x	0	8
O=C(C[C@H]1C[C@H]2c3cc(NC(=O)CC4CC4)ccc3O[C@H]2[C@@H](CO)O1)NCc1ccc(-c2ccccc2)cc1	x	x	x	53*	10
C[N+]1(CCOC(=O)C2(c3ccccc3)CCCC2)CCCCC1	0	4	-5	11	67*
Cc1cc(C(=O)Nc2cccc3c2O[C@H](CN(C)CC2CC2)[C@@H](C)CN([C@@H](C)CO)C3=O)n(C)n1	x	x	x	4	0
CCOC(=O)N1CCc2c(sc(NC(=O)c3ccc(S(=O)(=O)N4CCCC4)cc3)c2C#N)C1	x	14	6	-4	31*
O=C(/C(=N/N=C/c1ccc(O)c(O)c1O)c1ccccc1)c1ccccc1	0	78*	-7	3	0
C#CCOCCOCCOCCNc1nc(N2CCN(C(=O)CCCCCCCCCCNC(=O)[C@H]([C@@H](C)CC)n3cc(CCCCN=C(N)N)nn3)CC2)nc(N2CCN(C(=O)CCCCCCCCCCNC(=O)[C@H](CO)n3cc(CCCCCN)nn3)CC2)n1	4	87*	0	x	x
COc1cc(C(=O)CCN2CCC(c3ccccc3)C2)cc(OC)c1OC (centres undefined)	15	95*	0	2	-3
Cc1ccc(S(=O)(=O)/N=S(/c2ccccc2)C(C)C)cc1 (centres undefined)	-2	u	-10	3	46*
COc1cc(-c2noc(C)c2/C=C/c2ccc(C(=O)O)cc2)cc(OC)c1OC	1	-2	-4	3	42*
C[N+]1(C2CCC3CCCC2C3O)CCCCC1 (centres undefined)	-14	-6	-8	5	46*
O=C(NC(=S)Nc1cccc(NC(=O)c2ccccc2)c1)c1cccc([N+](=O)[O-])c1	32*	5	-2	x	x
CCCCc1ccc(-n2c(Cc3cccs3)n[nH]c2=S)cc1	13	72*	-8	-2	0
SMILES	PDI inh	Rtt109 HAT inh	PvdQ inh	ERp5 block	ERAP1 HTS inh
Cc1ccc(C(=O)NCCNC(=O)COc2ccccc2Cl)cn1	4	51*	4	-1	-3
CCCCCCCCCCCCCCCC(O)C[N+](C)(C)CCO (centres undefined)	14	16	-12	8	50*
C[C@@H]1CN([C@H](C)CO)C(=O)c2cc(NC(=O)CCC(F)(F)F)ccc2O[C@@H](C)CCCCO[C@H]1CN(C)S(=O)(=O)c1cn(C)cn1	x	x	x	3	-3
COc1cc2c(cc1OC)CC(=O)N(C)CC2	-1	-8	-3	2	2
CC(C)C#Cc1ccc2c(c1)O[C@@H](CN(C)C(=O)C1CC1)[C@@H](C)CN([C@@H](C)CO)S2(=O)=O	x	x	x	61*	1
CCCCCCCCCCC(C(=O)O)C1(C(=O)O)CCC(=O)O1 (centres undefined)	x	x	x	0	38*
CC(=O)N[C@H]1CC[C@H](CCNC(=O)C2CC2)O[C@@H]1CO	x	x	x	1	-3
Cc1nc2ccccc2n1CC(=O)NC1CCCC1	-9	51*	3	0	-6
C#CCOCCOCCOCCNc1nc(N2CCN(C(=O)[C@H](CCCCN)n3cc([C@@H](N)CC(N)=O)nn3)CC2)nc(N2CCN(C(=O)[C@H](CCCCN)n3cc([C@@H](N)CC(N)=O)nn3)CC2)n1	3	14	11	5	0
C/C=C/c1ccc2c(c1)O[C@@H](CN(C)C(=O)CN1CCOCC1)[C@@H](C)CN([C@@H](C)CO)S2(=O)=O	x	x	x	-2	-2
COc1cc(C(=O)N=c2sccn2C)c([N+](=O)[O-])cc1OC	-10	4	1	-8	45*
C[C@@H]1CN([C@@H](C)CO)C(=O)c2cccc(NS(=O)(=O)c3ccc(F)cc3)c2O[C@H]1CN(C)S(=O)(=O)c1ccccc1	x	x	x	46*	-3
COC(=O)c1ccc(OC(=O)c2cccs2)cc1	-3	4	55*	-4	-4
Cc1ccc(C)c(NC(=O)C2CC(O)CN2C(=O)OCc2ccccc2)c1 (centres undefined)	-2	1	-5	x	x
Cc1cccc(N2CCN(C(=O)Cn3sc4nc(C)cc(C)c4c3=O)CC2C)c1 (centres undefined)	x	159*	0	x	x
CCOC(=O)Cn1c2[n+](c3ccccc31)CC(O)CS2 (centres undefined)	-1	0	-8	-1	78*
C[C@@H]1CN([C@H](C)CO)C(=O)c2cc(NC(=O)Nc3ccc(F)cc3)ccc2O[C@H]1CN(C)Cc1ccc(-c2ccccc2)cc1	x	x	x	51*	0
Cc1c(C)[n+](=O)c2c(n1[O-])CCC2	-1	-3	-7	x	x
CC(C)[C@@H](C)NC(=O)N(C)C[C@@H]1OCc2ccccc2-c2ccccc2C(=O)N([C@@H](C)CO)C[C@@H]1C	x	x	x	-3	2
Cc1noc(C)c1NC(=O)N(C)C[C@H]1Oc2c(NS(=O)(=O)c3ccc(Cl)cc3)cccc2C(=O)N([C@@H](C)CO)C[C@@H]1C	x	x	x	25*	0
O=C(NCC[C@H]1CC[C@@H](NC(=O)C2CCC2)[C@@H](CO)O1)c1ccc(F)cc1	x	x	x	1	0
COc1cc(/C=C/c2cccc[n+]2C)ccc1OCC(=O)Nc1ccccc1C	6	-16	-11	6	3
Cc1cc(C)nc(Sc2nc(Cl)nc(N(c3ccccc3)c3ccccc3)n2)n1	7	79*	-4	x	x
CCCCCCCCCCCCCCCC[N+](C)(C)CC	13	74*	7	12	77*
COc1ccc(S(=O)(=O)N[C@@H]2C=C[C@@H](CC(=O)NCCc3ccccc3)O[C@H]2CO)cc1	x	x	x	0	0
